Bioassay records as filed in PubChem.
A selection: hits, their analogues and other compounds. The true share with any hit is near 0.74%.
Mtb bLac sens – beta-lactam sensitization of Mtb H37Rv. M. tuberculosis H37Rv growth with meropenem, percent inhibition. inhibition, % at 25 µM. 0.27% of 330,000 active; call rule not given here;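 further: growth measured after seven days incubation then overnight dye step; 0% = bacteria only wells and 100% = bacteria with antibiotic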
BH1578 lux ind – quorum light induction in luxS cqsA deficient V. cholerae; V. cholerae BH1578 lux reporter, luminescence, 6 h; AID 588436; 0.16% of 350,000 active; activation, % at 18.7 µM; in the data active means activation mostly above about 9.7%, no sharp cut-off; inconclusive means no clear call, values can overlap the other calls; inactive means mostly below about 3.7%
FadD28 binding – blocks FadD28 binding to the bisubstrate probe. fluorescence polarization. inhibition, % at 12.5 µM. 0.22% of 360,000 active. AID 588549; in the data active means inhibition above about 8.5%, passing the limit was not always enough; inconclusive means no clear call, values can overlap the other calls
UGM FP inh – blocks M. tuberculosis UGM enzyme | P9WIQ1 | purified UGM, fluorescence polarization probe displacement | inhibition, % at 10 µM | 0.06% of 320,000 active; in the data active means inhibition above about 10%, passing the limit was not always enough; inconclusive means no clear call, values can overlap the other calls
Rv3671c inh – Rv3671c (M. tuberculosis) protease inhibition. AID 2606. inhibition, % at 5.96 µM. 0.048% of 320,000 active; in the data active means inhibition above about 38%;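 further: extracellular domain of Rv3671c used as enzyme; 0% = enzyme with DMSO and 100% = no enzyme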
Target sequence (P9WHR9 whole entry, looked up, the tested form may be a part): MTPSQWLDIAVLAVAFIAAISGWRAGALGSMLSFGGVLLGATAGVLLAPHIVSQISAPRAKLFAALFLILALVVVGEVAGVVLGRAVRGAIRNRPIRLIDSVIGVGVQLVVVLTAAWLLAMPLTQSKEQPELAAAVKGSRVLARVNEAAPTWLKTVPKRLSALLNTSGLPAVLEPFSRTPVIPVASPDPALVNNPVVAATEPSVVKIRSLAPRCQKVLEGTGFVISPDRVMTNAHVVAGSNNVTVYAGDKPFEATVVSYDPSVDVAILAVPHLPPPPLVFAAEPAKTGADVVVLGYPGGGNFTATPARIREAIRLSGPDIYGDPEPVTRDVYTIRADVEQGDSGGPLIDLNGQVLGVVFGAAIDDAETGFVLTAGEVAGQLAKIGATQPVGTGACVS
MazEF act – activators of E. coli MazEF toxin-antitoxin RNase; P0AE70; 0.32% of 350,000 active; activation, % at 20 µM; FAM/BHQ RNA-DNA oligo cleavage fluorescence, 5 h; in the data active means activation above about 50%
Target sequence (P0AE70 whole entry, looked up): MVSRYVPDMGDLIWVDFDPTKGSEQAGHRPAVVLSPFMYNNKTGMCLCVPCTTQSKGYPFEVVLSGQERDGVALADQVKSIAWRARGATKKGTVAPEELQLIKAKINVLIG
* hit, by the source's call; ! = not confirmed by another sample.

Screening CCN(C[C@H]1N[C@@](C)(C(=O)OC)[C@H]2C(=O)N(C)C(=O)[C@@H]12)C(=O)c1ccc(C(C)(C)C)cc1 returned Mtb bLac sens 0, BH1578 lux ind inactive, FadD28 binding -1, Rv3671c inh 3 and MazEF act 2.
Nc1cccc2nc3ccccc3cc12 was read as Mtb bLac sens 40, BH1578 lux ind inactive, FadD28 binding -2, Rv3671c inh 12 and MazEF act -3.
Screening COc1cc(NC(=O)c2ccc(Br)cc2)c(OC)cc1NC(=O)c1ccccc1 returned Mtb bLac sens 10, BH1578 lux ind 0, FadD28 binding -4, UGM FP inh -1, Rv3671c inh 3 and MazEF act -2.
Oc1ccccc1Oc1c(F)c(F)nc(N2CCCC2)c1F was read as Mtb bLac sens 5, BH1578 lux ind 0, FadD28 binding 21*, UGM FP inh -1, Rv3671c inh 8 and MazEF act 14.
`O=C(NC1CCOCC1)C1CCC(=O)N(Cc2ccc(Cl)cc2)C1` (stereo not given) gave Mtb bLac sens -2, BH1578 lux ind 0, FadD28 binding 0, UGM FP inh -1, Rv3671c inh 4 and MazEF act -1.
`COc1ccc(N(CC(C)C)S(=O)(=O)c2nnc(NC(=O)c3ccco3)s2)cc1` gave Mtb bLac sens -8, BH1578 lux ind 0, FadD28 binding -1, UGM FP inh 2, Rv3671c inh -2 and MazEF act 15.
CCN(CC)C(=O)c1cccc(-c2csc(C(O)(c3ccccc3)C(F)(F)F)n2)c1 (stereo not given) was read as BH1578 lux ind 0 and FadD28 binding -21.
`CN(C)[C@@H]1C(=O)C(C(N)=O)=C(O)[C@@]2(O)C(=O)C3=C(O)c4c(O)cccc4[C@@](C)(O)C3[C@H](O)C12` (stereo not given in full) gave Mtb bLac sens 6, BH1578 lux ind -1, FadD28 binding 31*!, UGM FP inh 0, Rv3671c inh 17 and MazEF act -16.
`Cc1cc(OC(=O)c2ccccc2Br)c([N+](=O)[O-])c(=O)[nH]1` gave Mtb bLac sens 3, BH1578 lux ind 0, FadD28 binding -1, UGM FP inh 5, Rv3671c inh -2 and MazEF act 6.
`COc1cccc(NCc2cc(=O)oc3cc(-c4ccccc4)c(O)cc23)c1` gave Mtb bLac sens 6, BH1578 lux ind 0, FadD28 binding 24*, UGM FP inh -3, Rv3671c inh -9 and MazEF act 7.
Screening Cc1cccc(N(Cc2ccccc2)C(=O)CN2C(=O)NC3(CCCC3)C2=O)c1 returned Mtb bLac sens 1, BH1578 lux ind inactive, FadD28 binding -1, UGM FP inh -1, Rv3671c inh 1 and MazEF act 3.
Screening COc1ccc(OC)c(NC(=O)C2=C(C)NC(=O)NC2c2cccs2)c1 (stereo not given) returned Mtb bLac sens 10, BH1578 lux ind -1, FadD28 binding -1, UGM FP inh -4, Rv3671c inh 0 and MazEF act -17.
For Cc1nc2ccccc2n1CCC(=O)O the results were Mtb bLac sens -13, BH1578 lux ind -1, FadD28 binding -2, UGM FP inh 0, Rv3671c inh 1 and MazEF act -4.
Screening CN(C)c1ccc(/C=N/NC(=O)c2cnc3ccccc3c2)cc1 returned Mtb bLac sens 4, BH1578 lux ind -1, FadD28 binding -4, UGM FP inh 3, Rv3671c inh 9 and MazEF act 190*.
Screening O=C(O)c1cccc(-c2ccc(/C=N/Nc3ccc([N+](=O)[O-])cc3)o2)c1 returned Mtb bLac sens 53, BH1578 lux ind 0, FadD28 binding 23*, UGM FP inh 1, Rv3671c inh 6 and MazEF act -4.
For COc1ccc(/C=N/Nc2ccc([N+](=O)[O-])cc2S(=O)(=O)N2CCN(C)CC2)cc1 the results were Mtb bLac sens 2, BH1578 lux ind inactive, FadD28 binding -1, UGM FP inh 4, Rv3671c inh 0 and MazEF act 166*.
`Cc1cc(C)c2c(c1)c(C)cc1nnc(SCC(=O)c3cccs3)n12` gave Mtb bLac sens -14, BH1578 lux ind 0, FadD28 binding 0, UGM FP inh -2, Rv3671c inh 4 and MazEF act 74*.
`CCN(C(=O)c1ccc2c(=O)n3c(nc2c1)CCCCC3)c1ccccc1C` gave Mtb bLac sens 8, BH1578 lux ind inactive, FadD28 binding -1, UGM FP inh -2, Rv3671c inh 3 and MazEF act 6.
Screening Cn1c(CC(=O)NNC(=O)c2cccnc2)nc2ccccc21 returned Mtb bLac sens 0, BH1578 lux ind 20*, FadD28 binding -2, UGM FP inh 3, Rv3671c inh -6 and MazEF act -3.
For CCCN1C(=O)/C(=C/c2c(NCCCOCC)nc3c(C)cccn3c2=O)SC1=S the results were BH1578 lux ind inactive, FadD28 binding -1 and MazEF act 295*.
For COc1cccc(CNC(=O)CCCc2c[nH]c3ccccc23)c1 the results were Mtb bLac sens -4, BH1578 lux ind 0, FadD28 binding 0, UGM FP inh 2, Rv3671c inh -2 and MazEF act -2.
Screening Cc1ccc(O)c(C(=O)c2cc(C#N)c3nc4ccccc4n3c2)c1 returned Mtb bLac sens 0, BH1578 lux ind 0, FadD28 binding -1, UGM FP inh 2, Rv3671c inh -5 and MazEF act 90*.
Screening COc1ccc(C=NNc2ccc([N+](=O)[O-])cc2S(=O)(=O)Nc2ccccc2C(=O)O)cc1OC returned Mtb bLac sens -9, BH1578 lux ind inactive, FadD28 binding -1, UGM FP inh 1, Rv3671c inh -6 and MazEF act -12.
For Cn1c(-c2cccc(OCc3ccccc3)c2)nc2c1c(=O)[nH]c(=O)n2Cc1ccccc1 the results were Mtb bLac sens 47, BH1578 lux ind inactive, FadD28 binding -3, UGM FP inh 0, Rv3671c inh 4 and MazEF act 62*.
Screening CC(C)(C)C(=O)C(C(c1ccccc1)N1CCOCC1)N1CCOCC1 (stereo not given) returned BH1578 lux ind 6, FadD28 binding -2 and MazEF act 4.
Screening CC(C)N1C(=O)N(c2cccc(Cl)c2)C(C)(O)CC1(C)C (stereo not given) returned Mtb bLac sens 3, BH1578 lux ind 0, FadD28 binding 0, UGM FP inh 0, Rv3671c inh 7 and MazEF act 0.
`Cc1ccc(-n2nnnc2SCC(=O)c2c(N)n(C3CC3)c(=O)[nH]c2=O)cc1C` gave Mtb bLac sens 12, BH1578 lux ind inactive, FadD28 binding 0, UGM FP inh 4, Rv3671c inh -5 and MazEF act 57*.
For N#Cc1ccc(-c2ccccc2)nc1SCC(=O)c1cc2ccccc2oc1=O the results were Mtb bLac sens 100, BH1578 lux ind inactive, FadD28 binding -1, UGM FP inh 3, Rv3671c inh -6 and MazEF act 63*.
